This is an account of results in PubChem BioAssay AID720541 (National Center for Advancing Translational Sciences (NCATS), 2013).

Among all 1,300 compounds or so, about 420 (32%) were called active. Not shown: some 32% with an inconclusive outcome. Calls come from the whole dose curve; as a rule, active = well fitted inhibition curve with a large enough effect; inconclusive = small, poorly fitted or top-dose-only effect; inactive = no such curve, though single readings can be large or run the other way. This is one part of the list.
% is set by controls: 0 for no effect and ±100 for the full control effect; potency is the fitted concentration of half-maximal effect.

The test addresses C-terminal-binding protein 1 (Homo sapiens) (UniProt Q13363). Nature of the test: qHTS for Inhibitors of the Phosphatase Activity of Eya2: Carboxyl-terminal binding protein (CtBP) Counterscreen for Cherry-picked Compounds. Note: nearly all actives have a fitted effect of over 65% in size. The note with it: purified protein-protein binding, AlphaScreen, 3 h; series mostly up to 46.1 µM; activity change, negative = inhibition: at the top concentration. In outline: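 AlphaScreen using 25 nM GST-E1A with 25 nM CtBP-6xHIS; compounds at 2.5 nM–46 uM final, 2 h at room temperature, then donor/acceptor beads (20 ug/mL) for 1 h in the dark. Signal normalized to E1A peptide inhibitor (maximum inhibition) and DMSO.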
(In general: In qHTS, concentration-response curves come from the screen itself.)
Take `Cc1ccccc1NC(=O)C1CCN(C(=O)N2CCOc3ccccc32)CC1`: the “activity change, negative = inhibition” value was -1.23% (inactive).

`CCn1c(C)cc(/C=C2/SC(=O)N(C(C)C(=O)OC)C2=O)c1C` (stereo not drawn): the “activity change, negative = inhibition” value was -12.7% (inactive).

Take `COc1ccccc1CNC(=O)c1ccc2c(=O)n(CCCN3CCCC3=O)c(=S)[nH]c2c1`: the “activity change, negative = inhibition” value was -29.5% (inactive).

With `CC(C)Cc1nc2oc3c(=O)[nH]cnc3c2c2c1CCC2`, the Potency was 15.1 µM (active).

In the case of `CC(=O)c1cccc(-c2cnc3c(NC=O)cc(-c4ccc(N(C)C)cc4)cn23)c1`, the “activity change, negative = inhibition” value is -31.8% (inactive).

In the case of `C=CCn1c(C)cc(C(=O)COc2ccc(N(C)S(=O)(=O)c3ccc(NC(C)=O)cc3)cc2)c1C`, the “activity change, negative = inhibition” value is -22.4% (inactive).

Regarding `CC(NC(=O)c1cc2c(s1)CS(=O)(=O)C2)c1ccccc1` (stereo not drawn), the “activity change, negative = inhibition” value was 1.67% (inactive).

Regarding `COc1ccccc1Nc1nc(-c2ccc3c(c2)NC(=O)CO3)cs1`, the “activity change, negative = inhibition” value is 7.27% (inactive).

With `CCCC(=O)Nc1ccc(NC(=S)NC(=O)c2cccs2)cc1`, the “activity change, negative = inhibition” value is -0.882% (inactive).

Regarding `COc1ccc(Cc2nc3c4c(ncn3n2)Oc2ccc3ccccc3c2C4c2ccc(OC)c(OC)c2)cc1` (stereo not drawn), the “activity change, negative = inhibition” value was -11.2% (inactive).

For the molecule `Nc1ccc2c(c1)C(=O)c1cc(N)c(Cl)cc1-2`, the “activity change, negative = inhibition” value is -15.7% (inactive).

On to `CCNC(=O)/C(C#N)=C/c1c(N2CCN(c3ccccc3)CC2)nc2c(C)cccn2c1=O`, for which the Potency was 12 µM (active).

As for `COc1cc(NC(=O)CN2C(=O)CSc3ccc(S(=O)(=O)N4CCCC4)cc32)cc(OC)c1`, the “activity change, negative = inhibition” value was -78.4% (inactive).

For the molecule `CCC(=O)c1cn(CC(=O)Nc2c(C)cccc2C)c2ccccc12`, the “activity change, negative = inhibition” value is 5.57% (inactive).

For `O=C(CSc1ccc(-c2ccccn2)nn1)Nc1cccc(F)c1`, the “activity change, negative = inhibition” value is -77.5% (inactive).

With `Nc1nc2c(c(=O)[nH]1)C(c1ccccc1)C1=C(N2)c2ccccc2C1=O` (stereo not drawn), the Potency was 1.69 µM (active).

`CN(C)c1ccc(C(=C2C=CC(=[N+](C)C)C=C2)c2ccc(N(C)C)cc2)cc1`: the Potency is 3.79 µM (active).

`CCCNC(=O)C1(C)CCN(Cc2cccc(OC(=O)c3ccccc3)c2)C1` (stereo not drawn): the “activity change, negative = inhibition” value is 7.18% (inactive).

For the molecule `O=C(OCC(=O)c1ccc(Cl)cc1Cl)c1ccccn1`, the Potency was 12 µM (active).

`Cc1nc2c(C(=O)Nc3ccc(N4CCCC(O)C4)cc3)snc2c(=O)[nH]1` (stereo not drawn): the “activity change, negative = inhibition” value was -14.4% (inactive).

Turning to `Fc1ccc(-c2ccc(CNCc3ccccn3)o2)cc1`, the Potency is 15.1 µM (active).

As to `CN(C)c1ccc(/C=C2\c3ccccc3-c3ccc(N(C)C)cc32)cc1`, the Potency is 5.36 µM (active).

With `COc1cc(C(=S)N2CCOCC2)ccc1OC(=O)c1ccc([N+](=O)[O-])cc1[N+](=O)[O-]`, the Potency was 10.7 µM (active).

Consider `COc1ccc(CCNc2nc(-c3ccccn3)cs2)cc1OC`, for which the Potency is 7.57 µM (active).

As to `O=C(O)c1ccc(CSc2nc3ccccc3c(=O)n2-c2ccccc2)cc1`, the “activity change, negative = inhibition” value was 3.87% (inactive).

With `CCOc1ccc(NC(=O)COc2ccc3c(c2)CCC3)cc1OC`, the “activity change, negative = inhibition” value was -0.283% (inactive).

As for `CCN1CCN(c2nn3c(=O)c4ccccc4nc3c3ccccc23)CC1`, the Potency is 9.53 µM (active).

Turning to `Cc1cc(C)c2c(n1)sc1c(O)cc(=O)[nH]c12`, the “activity change, negative = inhibition” value was -12.6% (inactive).

As for `CCc1ccc(-c2csc(NC(=O)C3CC(=O)N(c4ccc5c(c4)OCCO5)C3)n2)cc1` (stereo not drawn), the “activity change, negative = inhibition” value is -6.9% (inactive).

In the case of `CC1CCCN(S(=O)(=O)c2ccc(C(=O)Nc3nnc(-c4ccco4)o3)cc2)C1` (stereo not drawn), the “activity change, negative = inhibition” value is -45.9% (inactive).

As for `CCCCC(Sc1ccc2nnc(-c3ccccn3)n2n1)C(=O)O` (stereo not drawn), the Potency is 13.5 µM (active).

On to `CC1CCN(CC2C(=O)O[C@@H]3C[C@@]4(C)CCC[C@H](C)C4=C[C@H]23)CC(C)(C)C1` (stereo partly drawn), for which the “activity change, negative = inhibition” value is -5.73% (inactive).

In the case of `O=C1c2ccccc2C(=O)N1CCCc1cn(C[C@H]2CC[C@@H]([C@@H]3CC[C@H](Cn4cc(CCCN5C(=O)c6ccccc6C5=O)nn4)O3)O2)nn1`, the “activity change, negative = inhibition” value is 7.27% (inactive).

As to `CCn1nc(C(=O)Nc2nc(-c3ccccn3)cs2)c2ccccc2c1=O`, the Potency was 3.79 µM (active).

Consider `O=C(NC1CC1)c1ccc2nc(-c3ccco3)c(-c3ccco3)nc2c1`, for which the Potency was 8.49 µM (active).

In the case of `O=C1c2ccccc2C(=O)c2c(Nc3ccc(CCO)cc3)ccc(O)c21`, the Potency is 6.01 µM (active).

As to `O=C(O)c1ccc(-c2ccc(/C=c3/sc4nc5ccccc5n4c3=O)o2)cc1Cl`, the Potency is 4.26 µM (active).

Consider `COc1ccccc1CNC(=O)CCCc1cn(C)c2ccccc12`, for which the “activity change, negative = inhibition” value is -19.3% (inactive).

Turning to `O=[N+]([O-])c1ccccc1/C=C\C=N\N1CCN(c2ccccc2)CC1`, the “activity change, negative = inhibition” value is -82.1% (inactive).

As for `CCC(=O)N1N=C(c2ccc(C)o2)CC1c1ccc(N(C)C)cc1` (stereo not drawn), the “activity change, negative = inhibition” value is -29.7% (inactive).

On to `Nc1nc2nn(-c3ccccc3)nc2c(=O)[nH]1`, for which the Potency was 6.01 µM (active).

For `O=C(Cc1ccccc1F)Nc1cccc(S(=O)(=O)N2CCCCC2)c1`, the “activity change, negative = inhibition” value was 2.9% (inactive).

With `CC1CCN(C2=C(NS(=O)(=O)c3ccc(Br)cc3)C(=O)c3ccccc3C2=O)CC1`, the Potency is 5.36 µM (active).

Take `O=C(CN1C(=O)/C(=C/c2ccco2)SC1=S)Nc1ccc(C(=O)O)c(O)c1`: the Potency was 10.7 µM (active).

Turning to `CN(C)c1ccc2c(c1)C(=NO)c1ccccc1-2`, the Potency was 16.9 µM (active).

Consider `CCOc1ccc(NC(=O)C2CC(=O)N(CCc3ccc(OC)c(OC)c3)C2)cc1OCC` (stereo not drawn), for which the Potency is 19 µM (active).

With `O=C(COC(=O)c1cc(-c2cccnc2)nc2ccccc12)Nc1ccc(F)cc1F`, the “activity change, negative = inhibition” value is -12.7% (inactive).

As to `CCOC(=O)Cc1nnc(NC(=O)C(CC)Sc2nnc3c4ccccc4n(C)c3n2)s1` (stereo not drawn), the Potency is 13.5 µM (active).

On to `Brc1ccc(Cn2c(-c3ccc(Br)o3)nc3ccccc32)o1`, for which the “activity change, negative = inhibition” value was -29% (inactive).

Consider `O=c1[nH][nH]cc1C=Nc1cc(Cl)ccc1O`, for which the Potency is 8.49 µM (active).

Take `COc1cc2c(cc1OC)C(c1ccc([N+](=O)[O-])cc1)NCC2` (stereo not drawn): the “activity change, negative = inhibition” value is -2.74% (inactive).

On to `Cc1[nH]c2ccc(C(=O)OC(C)C(=O)N(C)c3ccccc3)cc2c1C` (stereo not drawn), for which the “activity change, negative = inhibition” value is -24.1% (inactive).

Turning to `Cc1c(C(=O)O)cccc1-c1ccc(/C=C2\SC(=O)NC2=O)o1`, the “activity change, negative = inhibition” value is -8.25% (inactive).

For `COc1ccc(S(=O)(=O)N2CCC3CC2c2cc(N4CCOCC4)ccc23)cc1` (stereo not drawn), the “activity change, negative = inhibition” value was 53.4% (inactive).

For `COc1cc(N)c(Cl)cc1C(=O)N[C@H]1CCN(CCCOc2ccc(F)cc2)C[C@H]1OC`, the “activity change, negative = inhibition” value is 6.45% (inactive).

On to `O=S(=O)(Nc1cccc(-c2cn3cccnc3n2)c1)c1ccc(F)cc1`, for which the Potency was 15.1 µM (active).

Take `COc1ccc(-c2noc(N3CCC(C(=O)Nc4cc(OC)ccc4OC)CC3)n2)cc1`: the “activity change, negative = inhibition” value was -27.5% (inactive).

On to `CCN(CC)c1ccc(/C=C/c2c(C)cnc3ccc(C)cc23)cc1`, for which the Potency was 8.49 µM (active).

For `O=C(C1=C[C@H](c2ccccc2)C[C@H](OCc2ccc(CO)cc2)O1)N1CCN(Cc2ccccc2)CC1`, the “activity change, negative = inhibition” value is -14% (inactive).

On to `Cc1ccc(NC(=O)CN2C(=O)S/C(=C\c3cc(Cl)c(OCC(=O)O)c(Cl)c3)C2=O)cc1`, for which the Potency is 15.1 µM (active).

For the molecule `CN1CCN(C(c2ccccn2)c2cc(Cl)c3cccnc3c2O)CC1` (stereo not drawn), the Potency was 1.51 µM (active).

As for `CN(C)S(=O)(=O)c1cccc(NC(=O)COc2ccccc2C(=O)Nc2ccccc2)c1`, the Potency is 10.7 µM (active).

Regarding `COc1ccc(C(NC(C)=O)c2cc(Cl)c3cccnc3c2O)cc1OC` (stereo not drawn), the Potency is 1.69 µM (active).
